# Results filed as inconclusive are left out. A number with no mark means an inactive call. The source made the active and inactive calls. The call rests on the fitted dose curve; in most records, active means well fitted inhibition curve with a large enough effect; inconclusive means small, poorly fitted or top-dose-only effect; inactive means flat fitted curve, though single readings scatter.
# Tests used:
# [1] = Drug repurposing screens with cells derived from glioblastoma tumor samples (AID 1345199); settings: GBM patient neurospheres viability, ATP luminescence, 48 h; further: nearly all actives have a fitted effect of over 40% in size
# Procedure, shortened: (§1)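 Primary testing used CD133+ neurospheres from four GBM patients, seven concentrations, 48 h exposure and ATP-based viability; confirmation added three slower-growing patient lines.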
# astro = control astrocytes; test: as above; settings: viability, ATP luminescence, 48 h; series mostly up to 45.9 µM
# Procedure, shortened: as §1
# [2] = at 45.9 µM (top of the series), tumour line B
# [3] = at 45.9 µM (top of the series), tumour line D
# [4] = at 46 µM (top of the series), tumour line A
# [5] = at 46.1 µM (top of the series), tumour line C
# [6] = at 20 µM (top of the series), tumour line C
# [7] = at 21.2 µM (top of the series), tumour line B
# [8] = at 21.2 µM (top of the series), tumour line D
# On the % scale 0 is the no-effect control and ±100 the full control effect; potency means the concentration at half of the fitted maximal effect.
compound,measurement,setting,value
C[C@@](Cc1ccc(O)c(O)c1)(NN)C(=O)O,"activity, negative = cell killing",[1]; [2],-16.8%
same,"activity, negative = cell killing",[1]; [3],-8.91%
same,"activity, negative = cell killing",[1]; [4],-39.3%
same,"activity, negative = cell killing",[1]; [5],-14.3%
same,Potency,astro,inactive
CC(CNC(=O)c1cccnc1)NC(=O)c1cccnc1 (configuration not stated),"activity, negative = cell killing",[1]; [2],-10.6%
same,"activity, negative = cell killing",[1]; [3],-9.97%
same,"activity, negative = cell killing",[1]; [4],-56.9%
same,"activity, negative = cell killing",[1]; [5],-14.1%
FC(F)(F)COCC(F)(F)F,"activity, negative = cell killing",[1]; [2],-8.9%
same,"activity, negative = cell killing",[1]; [3],-17.5%
same,"activity, negative = cell killing",[1]; [5],-24.2%
CC(C)(C)c1ccc2c(S(=O)(=O)O)c(C(C)(C)C)ccc2c1,"activity, negative = cell killing",[1]; [2],0.454%
same,"activity, negative = cell killing",[1]; [3],6.66%
same,"activity, negative = cell killing",[1]; [4],-27.1%
same,"activity, negative = cell killing",[1]; [5],-16.6%
same,"activity, negative = cell killing","[1]; at 91.6 µM (top of the series), tumour line B",-24.2%
same,"activity, negative = cell killing","[1]; at 91.6 µM (top of the series), tumour line D",-20.7%
same,"activity, negative = cell killing","[1]; at 99.2 µM (top of the series), tumour line C",-7.16%
same,Potency,astro,inactive
CCC(Oc1ccccc1)C(=O)N[C@@H]1C(=O)N2[C@@H]1SC(C)(C)[C@@H]2C(=O)O (some centres not stated),"activity, negative = cell killing",[1]; [2],-4.6%
same,"activity, negative = cell killing",[1]; [3],-5.25%
same,"activity, negative = cell killing",[1]; [4],-9.92%
same,"activity, negative = cell killing",[1]; [5],-0.932%
CC(CC=O)CCCC(C)(C)O (configuration not stated),"activity, negative = cell killing",[1]; [2],-11.5%
same,"activity, negative = cell killing",[1]; [3],-18.7%
same,"activity, negative = cell killing",[1]; [4],-27.2%
same,"activity, negative = cell killing",[1]; [5],-24.1%
CCN(CC)C(=S)S,"activity, negative = cell killing",[1]; [2],-1.95%
same,"activity, negative = cell killing",[1]; [3],-9.18%
same,"activity, negative = cell killing",[1]; [4],-29.6%
same,"activity, negative = cell killing",[1]; [5],-13.5%
O=C1NCCN1c1ncc([N+](=O)[O-])s1,"activity, negative = cell killing",[1]; [6],-26.4%
same,"activity, negative = cell killing",[1]; [7],-0.147%
same,"activity, negative = cell killing",[1]; [8],-24%
same,"activity, negative = cell killing","[1]; at 21.3 µM (top of the series), tumour line A",-10.3%
same,Potency,astro,inactive
CC(C)=CCC/C(C)=C/CC/C(C)=C/CC/C=C(\C)CC/C=C(\C)CCC=C(C)C,"activity, negative = cell killing",[1]; [2],2.98%
same,"activity, negative = cell killing",[1]; [3],-28.8%
same,"activity, negative = cell killing",[1]; [4],-32.1%
same,"activity, negative = cell killing",[1]; [5],-15.4%
O=C(O)COc1ccccc1/C=N/NC(=O)c1ccncc1,"activity, negative = cell killing",[1]; [2],-7.55%
same,"activity, negative = cell killing",[1]; [3],5.85%
same,"activity, negative = cell killing",[1]; [5],-10.4%
CC(=O)O[C@@H]1CC2CCC1(C)C2(C)C (some centres not stated),"activity, negative = cell killing",[1]; [2],-4.03%
same,"activity, negative = cell killing",[1]; [3],-12.8%
same,"activity, negative = cell killing",[1]; [4],-12.3%
same,"activity, negative = cell killing",[1]; [5],-4.87%
same,Potency,astro,inactive
CNC(=O)c1c(I)c(C(=O)NCC(=O)Nc2c(I)c(C(=O)O)c(I)c(C(=O)NCCO)c2I)c(I)c(N(C)C(C)=O)c1I,"activity, negative = cell killing",[1]; [2],-2.37%
same,"activity, negative = cell killing",[1]; [3],-21.2%
same,"activity, negative = cell killing",[1]; [4],-7.61%
same,"activity, negative = cell killing",[1]; [5],3.32%
CC(C)NCC(O)COc1ccccc1-n1cccc1 (configuration not stated),"activity, negative = cell killing",[1]; [2],-14.4%
same,"activity, negative = cell killing",[1]; [3],-7.4%
same,"activity, negative = cell killing",[1]; [4],15.7%
same,Potency,[1]; tumour line C,25.9 µM (active)
CC(=O)[C@@]1(O)CC[C@H]2[C@@H]3C=C(Cl)C4=CC(=O)[C@@H]5C[C@@H]5[C@]4(C)[C@H]3CC[C@@]21C,"activity, negative = cell killing",[1]; [2],-14.4%
same,"activity, negative = cell killing",[1]; [3],-9.17%
same,"activity, negative = cell killing",[1]; [4],-35.1%
same,"activity, negative = cell killing",[1]; [5],-13.6%
CCOC(=O)[C@@H](N)CS,"activity, negative = cell killing",[1]; [2],-8.18%
same,"activity, negative = cell killing",[1]; [3],-11.2%
same,"activity, negative = cell killing",[1]; [4],-24.4%
same,"activity, negative = cell killing",[1]; [5],1.04%
NC(=O)[C@H]1O[C@@H](O)[C@H](O)[C@@H](O)[C@@H]1O,"activity, negative = cell killing",[1]; [2],-7.58%
same,"activity, negative = cell killing",[1]; [3],-15.7%
same,"activity, negative = cell killing",[1]; [5],-23.5%
CCCCCCCCCCCCCCCCCCCCCC(=O)Nc1ccn([C@@H]2O[C@H](CO)[C@@H](O)[C@@H]2O)c(=O)n1,"activity, negative = cell killing",[1]; [2],-14.5%
same,"activity, negative = cell killing",[1]; [3],-7.79%
same,"activity, negative = cell killing",[1]; [5],-16.8%
OC/C=C/c1ccccc1,"activity, negative = cell killing",[1]; [2],-6.23%
same,"activity, negative = cell killing",[1]; [3],-1.36%
same,"activity, negative = cell killing",[1]; [4],-12.3%
same,"activity, negative = cell killing",[1]; [5],8.18%
same,Potency,astro,inactive
S=C=Nc1ccc(N=C=S)cc1,"activity, negative = cell killing",[1]; [2],-4.92%
same,"activity, negative = cell killing",[1]; [3],-5.1%
same,"activity, negative = cell killing",[1]; [4],-24.5%
same,"activity, negative = cell killing",[1]; [5],-6.65%
CC(=O)Oc1cccc(C(=O)O)c1OC(C)=O,"activity, negative = cell killing",[1]; [2],-9%
same,"activity, negative = cell killing",[1]; [3],-8.06%
same,"activity, negative = cell killing",[1]; [4],-12.3%
same,"activity, negative = cell killing",[1]; [5],-14.6%
Cc1cc2nc3c(=O)[nH]c(=O)nc-3n(C[C@H](O)[C@H](O)[C@H](O)COP(=O)(O)OP(=O)(O)OC[C@H]3O[C@@H](n4cnc5c(N)ncnc54)[C@H](O)[C@@H]3O)c2cc1C,"activity, negative = cell killing",[1]; [2],-13.1%
same,"activity, negative = cell killing",[1]; [3],-9.51%
same,"activity, negative = cell killing",[1]; [4],-9.49%
CC1=C(/C=C/C(C)=C/C=C/C(C)=C/C(=O)Oc2c(C)c(C)c3c(c2C)CC[C@@](C)(CCC[C@H](C)CCC[C@H](C)CCCC(C)C)O3)C(C)(C)CCC1,"activity, negative = cell killing",[1]; [2],-7.62%
same,"activity, negative = cell killing",[1]; [3],-2.61%
same,Potency,[1]; tumour line A,25.1 µM (active)
CC(C)=CCC/C(C)=C/CC/C(C)=C/CC/C(C)=C/CC1=C(C)C(=O)c2ccccc2C1=O,"activity, negative = cell killing",[1]; [2],-29.7%
same,Potency,[1]; tumour line A,10 µM (active)
same,Potency,[1]; tumour line C,23.1 µM (active)
CCCCC[C@H](O)/C=C/[C@H]1[C@H](O)CC(=O)[C@@H]1CCCCCCC(=O)O,"activity, negative = cell killing",[1]; [6],1.46%
same,"activity, negative = cell killing",[1]; [7],-10.6%
same,"activity, negative = cell killing",[1]; [8],-20.2%
same,Potency,[1]; tumour line A,11.2 µM (active)

# Reference: PubChem BioAssay (NCATS)
